# Assay results from PubChem BioAssay (NCI).
# About 79,000 compounds went through this panel and 15% of them were active in at least one assay; those are over-represented in the sample as a whole. Values without a mark were called inactive. Activity calls are given as the source filed them. Cut-off read from the data, not from the text of the source: active = growth inhibition above about 70%; inactive = the rest.
# Tests used:
# [1] = NCI Yeast Anticancer Drug Screen. Data for the rad50 strain (AID 155);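 note: 0% = growth of vehicle-only cultures of the same strain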; details: S. cerevisiae rad50 strain growth inhibition, active compounds read high
# How it was run: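 Inhibition values express reduced yeast growth in compound-treated cultures relative to vehicle-treated controls.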
# [2] = NCI Yeast Anticancer Drug Screen. Data for the mec2-1 strain (AID 157); details: S. cerevisiae mec2-1 strain, active compounds read high
# How it was run: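 mec2-1 yeast strain, carrying an alteration in DNA damage repair or cell cycle control, was exposed to compounds; growth inhibition was measured relative to vehicle-treated controls.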
# [3] = NCI Yeast Anticancer Drug Screen. Data for the sgs1 mgt1 strain (AID 161);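 note: 0% = growth of cultures given vehicle only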; details: S. cerevisiae sgs1 mgt1 strain, active compounds read high
# How it was run: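 Percent growth inhibition was derived by comparing compound-exposed mutant yeast with vehicle-exposed cultures. The strain carries alterations in DNA damage repair.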
# [4] = NCI Yeast Anticancer Drug Screen. Data for the cln2 rad14 strain (AID 165);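 note: 0% = growth equal to vehicle treated cultures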; details: S. cerevisiae cln2 rad14 strain, active compounds read high
# How it was run: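 Yeast carrying cln2 and rad14 alterations (cell cycle control and DNA damage repair) were exposed to compounds. Growth inhibition was measured against vehicle-treated controls.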
# [5] = NCI Yeast Anticancer Drug Screen. Data for the bub3 strain (AID 167); details: S. cerevisiae bub3 mutant strain, active compounds read high
# How it was run: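 Steps: expose the mutant yeast strain to compound; grow alongside vehicle-treated cultures; measure growth; express inhibition against the vehicle cultures.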
# [6] = NCI Yeast Anticancer Drug Screen. Data for the mlh1 rad18 strain (AID 175); details: S. cerevisiae mlh1 rad18 strain growth inhibition, active compounds read high
# How it was run: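 Growth inhibition of the yeast strain was measured after compound exposure and expressed relative to vehicle-treated controls. The strain carries defined defects in DNA damage repair.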
# [7] = at 5.0 µM (retest, dose inferred, filed as 0.5)
# [8] = at 50.0 µM (retest, dose inferred, filed as 5.0)
Compound,"growth inhibition [1, 7]","growth inhibition [1, 8]",growth inhibition ([1]; at 50.0 µM),"growth inhibition [2, 7]","growth inhibition [2, 8]",growth inhibition ([2]; at 50.0 µM),"growth inhibition [3, 7]","growth inhibition [3, 8]",growth inhibition ([3]; at 50.0 µM),"growth inhibition [4, 7]","growth inhibition [4, 8]",growth inhibition ([4]; at 50.0 µM),"growth inhibition [5, 7]","growth inhibition [5, 8]",growth inhibition ([5]; at 50.0 µM),"growth inhibition [6, 7]","growth inhibition [6, 8]",growth inhibition ([6]; at 50.0 µM)
O=C(COc1ccccc1)Oc1c(Cl)c(Cl)c(Cl)c(Cl)c1Cl,23%,94% (active),94% (active),28%,97% (active),98% (active),34%,98% (active),96% (active),10%,97% (active),96% (active),11%,96% (active),98.3% (active),23%,97% (active),97.5% (active)
Oc1ccc2cc(Br)ccc2c1O,-28%,97% (active),97.2% (active),-11%,97% (active),98.3% (active),10%,98% (active),97.5% (active),-24%,97% (active),97% (active),-5%,98% (active),98% (active),-7%,97% (active),98.2% (active)
O=C(O/N=C(/Cc1ccccc1)c1ccccc1)c1ccccc1,-15%,63%,90.3% (active),-10%,72% (active),28.1%,-1%,76% (active),88.8% (active),-6%,92% (active),43.6%,-17%,66%,18.4%,3%,87% (active),93.2% (active)
COC(=O)CCC(=O)NCCc1ccc2c([nH]c3ccccc32)c1C,12%,5%,55.6%,5%,-1%,59.7%,4%,11%,71.2% (active),5%,-7%,93% (active),5%,4%,63.5%,3%,-2%,91% (active)
Oc1cc(O)c2c(c1)OC(c1ccc(O)c(O)c1)C(OC1(c3cc(O)c(O)c(O)c3)Oc3cc(O)cc(O)c3C(O)C1O)C2 (configuration not stated),-4%,17%,-3.85%,-5%,-27%,-18.2%,-14%,6%,-15.9%,-31%,4%,-9.25%,8%,-4%,-33.5%,-5%,12%,42.5%
ClCC1CSC2(CCCCC2)O1 (configuration not stated),16%,3%,21.5%,10%,-16%,20.9%,7%,-8%,27.1%,15%,32%,13.7%,-13%,-9%,31.6%,-17%,-23%,27.5%
COc1ccc(CSC(=S)Nc2ccc(Cl)cc2Cl)cc1,6%,98% (active),99.2% (active),5%,99% (active),99.3% (active),8%,99% (active),99.3% (active),-24%,96% (active),98.7% (active),-6%,97% (active),99% (active),3%,98% (active),98.8% (active)
COc1ccc(-c2c(CO)cc(OC)c(OC)c2OC)c(CO)c1,-1%,6%,93.5% (active),-9%,21%,98.8% (active),-5%,22%,64.5%,-2%,10%,98% (active),1%,43%,98.7% (active),13%,41%,99% (active)
COC(=O)[C@]1(C)CCCC2(C)C3=C(CCC21)CC1(CC3)SCCS1 (some centres not stated),12%,92% (active),85.4% (active),41%,94% (active),91.3% (active),29%,93% (active),87.6% (active),46%,96% (active),86.4% (active),56%,95% (active),86.5% (active),18%,95% (active),85.7% (active)
O=C1C=C(c2ccccc2)S(=O)(=O)c2c(O)cccc21,88% (active),100% (active),99.6% (active),76% (active),100% (active),99.6% (active),80% (active),100% (active),99.5% (active),46%,99% (active),99% (active),71% (active),99% (active),99.2% (active),94% (active),100% (active),99.7% (active)
C=C1C(=O)O[C@@H]2CC(CO)=C([C@@H](C)CCCO)[C@@H](OC(=O)/C(C)=C\C)[C@H]12,3%,10%,92.2% (active),5%,33%,94.3% (active),4%,25%,93.8% (active),1%,6%,92.2% (active),9%,65%,92.8% (active),-2%,29%,-33.3%
CCCCCCOC(=O)CCC(=O)OCCCCCC,-7%,-20%,-2.7%,-3%,-20%,17.9%,-1%,15%,23.5%,32%,23%,41.1%,16%,43%,63.8%,-15%,-9%,24.1%
Oc1cc(F)ccc1-c1ccc(F)cc1,-5%,98% (active),72.5% (active),20%,99% (active),85% (active),13%,97% (active),47.4%,-9%,98% (active),60.3%,-12%,99% (active),75.7% (active),-6%,98% (active),84.7% (active)
Cc1cc(C(O)(C(F)(F)F)C(F)(F)F)c(I)c(C(O)(C(F)(F)F)C(F)(F)F)c1,100% (active),100% (active),97.3% (active),99% (active),100% (active),99.2% (active),99% (active),100% (active),99.2% (active),98% (active),99% (active),89.8% (active),99% (active),99% (active),98.7% (active),99% (active),99% (active),98.5% (active)
COC1CCC2(C)C(=CCC3C4CC(OC(C)=O)CC4(C)CCC32)C1 (configuration not stated),0%,5%,5.25%,-2%,5%,0.45%,2%,3%,-4.15%,-1%,4%,9.5%,0%,6%,-7.3%,2%,9%,-4.2%
C/C=C(\CCC1NCCc2c1[nH]c1ccccc21)[Si](C)(C)C (configuration not stated),-20%,99% (active),96.3% (active),-4%,99% (active),86.5% (active),19%,99% (active),93.1% (active),4%,99% (active),75.3% (active),11%,98% (active),77.8% (active),-21%,100% (active),95.8% (active)
C=CC(C)(CCC=C(C)C)OC(=O)Nc1ccccc1 (configuration not stated),19%,-13%,-7.2%,2%,-25%,-12.7%,-10%,13%,16.1%,-2%,6%,-7.95%,0%,-14%,8.05%,-2%,24%,-4.25%
Nc1nc(-c2ccccc2)cc(-c2ccccc2O)n1,7%,-1%,40.8%,0%,15%,20.5%,12%,19%,62.6%,13%,9%,69.2%,9%,23%,26.1%,8%,11%,67.7%
CS(=O)(=O)OC1C(O)C(n2cnc3c(N)ncnc32)C(O)C(OS(C)(=O)=O)C1OS(C)(=O)=O (configuration not stated),0%,-2%,0.05%,1%,-3%,57.5%,-2%,-1%,3.8%,-1%,0%,-7.9%,-1%,-2%,40%,-1%,-1%,18.4%
